Results published in PubChem BioAssay (EPA / NIEHS).
Results filed as inconclusive are left out. Calls of active or inactive are those of the source. Rule for the calls: active = hit-call score of the fitted dose curve at least 0.9, where 1 is the maximum; inconclusive = response in the unintended direction; inactive = score below 0.9.

These molecules were tested against human Opioid Receptor Delta 1 (Opiate D1), OPRD1 (gene 4985) (UniProt P41143) (assay: NVS_GPCR_hOpiate_D1: NovaScreen (NVS) G Protein-Coupled Receptor Assay for human Opioid Receptor Delta 1 (Opiate D1) (AID 2283280)).
Protocol: NVS_GPCR_hOpiate_D1 is a biochemical, single-readout assay that uses extracted gene-proteins from CHO in a cell-free assay. Measurements were taken 1 hour after chemical dosing in a 96-well plate.NVS_GPCR_hOpiate_D1 is one of one assay component(s) measured or calculated from the NVS_GPCR_hOpiate_D1 assay. It is designed to make measurements of radioligand binding, a form of binding reporter, as detected with scintillation counting signals by Filter-based radiodetection technology.Data from the assay component NVS_GPCR_hOpiate_D1 was analyzed into 1 assay endpoint. This assay endpoint, NVS_GPCR_hOpiate_D1, was analyzed in the positive analysis fitting direction relative to DMSO as the negative control and baseline of activity. Using a type of binding reporter, loss-of-signal activity can be used to understand changes in the binding as they relate to the gene OPRD1. Furthermore, this assay endpoint can be referred to as a primary readout, because the performed assay has only produced 1 assay endpoint. To generalize the intended target to other relatable targets, this assay endpoint is annotated to the gpcr intended target family, where the subfamily is rhodopsin-like receptor.
Binding assays used specific radioligands (tritiated, iodinated) with non-radioactive competitive displacement ligands in agonist or antagonist protocols (as indicated) and various reference compounds and inhibitors to titrate specific binding to receptors and transporters. Most enzyme assays (CYPs, kinases, phosphatases, proteases, HDACs) used recombinant protein and specific substrates (fluorescence mostly, some colorimetric and radioactive) and inhibitors, followed by a biochemical separation of substrate and product. All assays for the biochemical HTS were initially run in duplicate at a single concentration (10 uM for CYP450 assays and 25 uM for all others). […] Each assay was run with positive and negative controls, and concurrent controls on every plate. The follow-up (secondary) screen tested active chemical-pairs in concentration series, as well as a few additional assays not tested in the primary screen, some selected negative inactives, and several cases re-run in the concentration series for confirmatory purposes.

Chain of human Opioid Receptor Delta 1 (Opiate D1), OPRD1 (gene 4985) (P41143 whole entry, looked up): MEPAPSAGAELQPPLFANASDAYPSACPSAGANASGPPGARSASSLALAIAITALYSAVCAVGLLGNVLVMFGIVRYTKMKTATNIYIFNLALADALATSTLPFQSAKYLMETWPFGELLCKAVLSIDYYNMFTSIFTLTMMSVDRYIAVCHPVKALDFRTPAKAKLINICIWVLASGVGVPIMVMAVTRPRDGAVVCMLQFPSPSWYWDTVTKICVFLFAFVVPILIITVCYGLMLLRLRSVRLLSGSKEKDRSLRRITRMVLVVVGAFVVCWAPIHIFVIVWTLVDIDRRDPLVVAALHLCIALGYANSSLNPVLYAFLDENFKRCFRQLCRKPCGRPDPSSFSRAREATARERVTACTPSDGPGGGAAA

| Structure (SMILES) | AC50 | outcome |
| --- | --- | --- |
| CN(C)c1ccc(C(=C2C=CC(=[N+](C)C)C=C2)c2ccc(N(C)C)cc2)cc1 | 8.5 µM (active) |  |
| CCN(Cc1cccnc1)C(=O)c1cccc(Cl)c1[C@]1(C)C(=O)N(Cc2ccc(OC)cc2OC)c2ccc(Cl)cc21 | 2.01 µM (active) |  |
| CC/C(=C(/CC)c1ccc(O)cc1)c1ccc(O)cc1 |  | inactive |
| C[C@]12CC[C@@H]3c4ccc(O)cc4CC[C@H]3[C@@H]1CCC2=O |  | inactive |
| CC(C)(C)c1csc(-c2cc3cc(OCc4ccccc4CC(=O)O)ccc3o2)n1 |  | inactive |
| NCc1cccc(C2CCN(C(=O)c3ccc(C#Cc4ccccc4F)o3)CC2)c1 | 10.2 µM (active) |  |
| CCN(CC)C(=O)c1cc(S(=O)(=O)Cc2ccccc2)c(N2CCC(c3ccccc3)CC2)cc1N(CC)CCN(C)C | 14.2 µM (active) |  |
| CC[C@H](NC(=O)c1cc(F)ccc1NS(=O)(=O)c1cccc2cccnc12)c1ccccc1 |  | inactive |
| CCOC(=O)O[C@H](C)OC(=O)c1ccc2c(c1)cc(C(=O)NC1CCN(C(C)C)CC1)n2Cc1cc(-c2ccc(Cl)s2)on1 | 3.36 µM (active) |  |
| Cc1cc(F)ccc1-c1cc(N2CC[C@@H](O)[C@H]2CO)ncc1N(C)C(=O)C(C)(C)c1cc(C(F)(F)F)cc(C(F)(F)F)c1 | 15.8 µM (active) |  |
| CN(C)C(=O)C1(N2CCCCC2)CCN(CC[C@@]2(c3ccc(Cl)c(Cl)c3)CN(C(=O)c3ccccc3)CCO2)CC1 | 10.3 µM (active) |  |
| CCCCCCCCOC(=O)c1cc(O)c(O)c(O)c1 | 16.4 µM (active) |  |
